Out of some 350,000 compounds screened, about 220 (0.063%) were called active. Roughly 4% stayed inconclusive and do not appear here. This is one part of a sample in which actives are shown more often than they occur. The call rests on the fitted dose curve; in most records, active means well fitted activation curve with a large enough effect; inconclusive means small, poorly fitted or top-dose-only effect; inactive means no such curve, though single readings can be large or run the other way.
Experiment: qHTS for Activators of Integrin-Mediated Alleviation for Muscular Dystrophy; further: nearly all actives have a fitted effect of over 60% in size
Details: alpha7betagal myoblasts, beta-gal FDG fluorescence, 48 h; series mostly up to 38.3 µM
Excerpt: Integrins are a diverse family of transmembrane cell surface receptors that mediate interactions between cells and the extracellular matrix. These heterodimeric proteins are composed of alpha and beta subunits and the a7b1 interacts with laminin in the extracellular matrix and actin of the cell cytoskeleton. Both chains contribute to ligand binding, but the alpha chain mediates the specificity of the interaction. The alpha7beta1 integrin is a major laminin receptor in skeletal, cardiac and vascular smooth muscle. Mutations in the alpha7 integrin gene are responsible for muscular dystrophy in both humans and mice. The alpha7beta1 integrin is also a major modifier of muscle disease progression in various muscle diseases including Duchenne muscular dystrophy, Fukuyama muscular dystrophy and merosin deficient congenital muscular dystrophy type 1A. […] Transcriptional regulation of the alpha7 integrin gene is poorly understood and probably involves multiple transcription factors. The goal of identifying small molecules that enhance alpha7 integrin expression is two-fold: firstly, such molecules would help us gain insight into the complex transcriptional control of alpha7 integrin. It is known that alpha7 integrin expression is tightly controlled during various stages of development, disease and in response to external stimuli. The second goal of the project is to translate the above finding into a therapeutic strategy for muscular dystrophy. […] Thus this project aims to discover small molecule probes that would not only help in gaining a better understanding of the complex regulatory mechanism of alpha7 integrin expression, but also lead to development of pharmacological agents to fight muscular dystrophy. NIH Chemical Genomics Center [NCGC] NIH Molecular Libraries Probe Centers Network [MLPCN] MLPCN Grant: NS058429 Assay Submitter (PI): Dean Burkin, University of Nevada School of Medicine
A total of 250 alpha7betagal+/- myoblasts at passage 13 were dispensed using a mulitdrop from Thermo into black low base tissue culture treated microclear aurora plates in 6 ul media containing DMEM without phenol, 5% FBS, 1x GluMax and 1x Penicillin/Streptomycin. The plates were incubated 16-24 hr at 37C, 5% CO2, 95% humidity covered with low evaporation stainless steel lids from Kalypsys. Compounds were then dispensed using a Kalypsys pintool to deliver 23 nl/well compounds in DMSO (diluted into 6 uL resulting in a 1:260 dilution of compound). The control compound used was the cdk2 inhibitor SU9516 from Tocirs (found in the initial LOPAC screen). The plates were incubated for 48 hours at 37C, 5% CO2, 95% humidity using the same stainless steel lids. After incubation with compound, 5 ul of the media was aspirated using the Kalypsys washer/dispenser and 3 ul of the Mammalian Protein Extraction Reagent (MPER) lysis buffer (Thermo Fisher) was added. The plates were spun at 2000 rpms to remove bubbles and an initial capture was acquired on the Viewlux (Perkin Elmer) with exciation at 480 nm and emission at 540 nm for 25 seconds to omit any auto fluorescent compounds. The plates were then incubated for 10 minutes at room temperature. After incubation, 3 ul of 125 uM Fluorescein di-galactoside (FDG) (Marker Gene Technologies) diluted in PBS with 2 mM MgCl2 and 0.2% betamercaptoethanol (BME) was added, the plates were spun at 2000 rpms and incubated for 30 minutes at room temperature. The plates were again read on the Viewlux with exciation at 480 nm and emission at 540 nm for 25 seconds.

Potency, inactive:
O=C(c1cccs1)N1C[C@H](n2cc(C3CC3)nn2)[C@@H](O)C[C@@H]1c1ccccc1, CCCCN1C(=O)C(CC(=O)NCc2cccs2)CC(C(=O)N2CCOCC2)=C1C (stereo not given), CCOC(=O)C=Cc1ccc(C(=O)OCC)[nH]1, O=C(NCc1nnnn1-c1ccc(Cl)cc1)c1ccc([N+](=O)[O-])o1, COc1ccc(C)cc1S(=O)(=O)Nc1cc2c3c(c1)CCC(=O)N3CCC2, CCCCCCN1C[C@H](O)[C@@H](n2cc(C3CC3)nn2)C[C@@H]1c1ccc(Cl)cc1, O=S1(=O)CCN(C2CCCCCCCCCCC2)CC1, C[C@H](O)[C@@H]1C(=O)N2CCc3c([nH]c4ccccc34)[C@@H]2C[C@@H]1N(C)C(=O)Nc1ccc(F)cc1, C[C@H](CO)N1C[C@H](C)[C@H](CN(C)C(=O)c2ccncc2)OCc2ccccc2-c2c(n(C)c3ccccc23)C1=O, N#Cc1ccc(OCC(=O)Nc2nc(-c3ccccn3)cs2)cc1, COc1ccc(NC2CCCN(C(=O)c3ccccc3-c3ncc[nH]3)C2)cc1 (stereo not given), Cc1ccc(S(=O)(=O)N(CCc2ccccc2)c2ccc3c(c2)C2CC3CCN2C(=O)OCc2ccccc2)cc1 (stereo not given), Cc1nc(-c2ccc(F)cc2)c(CC(=O)N(C)CC(=O)Nc2c(C)cccc2C)s1, CCOC(=O)c1c(C)[nH]c(C)c1C(=O)COC(=O)/C=C/c1cccc([N+](=O)[O-])c1, COc1cccc(N2CCN(C3CC(=O)N(c4ccc(Cl)cc4)C3=O)CC2)c1 (stereo not given), Cc1ccc(-c2nc3ccc(Cl)cn3c2Cc2ccccc2)cc1, Cc1sc2nc(-c3ccccc3F)oc(=O)c2c1C, O=C(NCCc1cccc(F)c1)C1CC(O)CN1C(=O)Nc1ccccc1 (stereo not given), O=C(Nc1ccc(Cl)cn1)c1ccccc1-c1ccccc1, COc1ccc(CNS(=O)(=O)c2cc3c4c(c2)CCN4C(=O)CC3)cc1, Cc1onc(-c2ccccc2)c1-c1nnc(COC(=O)c2ccc(N(C)C)cc2)o1, O=C(c1ccc(N2CCCC2=O)cc1)N1CCN(c2ccc(C(F)(F)F)cc2[N+](=O)[O-])CC1, COc1cccc(OCC(=O)NCCS(=O)(=O)N2CCN(c3ccccc3)CC2)c1, O=C(c1ccc(CS(=O)Cc2ccccc2Cl)o1)N1CCN(c2ccccc2)CC1 (stereo not given), c1ccc(Cn2nnc3c(NCC4CC4)ncnc32)cc1

Reference: PubChem BioAssay AID624291 (National Center for Advancing Translational Sciences (NCATS), 2012)
